ELG1 DNA repair: ELG1-dependent DNA repair inhibition | HEK293T ELG1-luciferase reporter, luminescence, 16 h; DNA damage induced by 5-fluorouridine | Potency, µM (doses to about 46.1 µM), for inactives: at the highest dose activity change, negative = inhibition, usual class: inhibitors | 2.3% of 330,000 active | AID 504467; note: potency is the fitted concentration of half-maximal effect; nearly all actives have a fitted effect of over 55% in size
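Overnight (16 hr) co-exposure of 2,000 cells/well to 5-fluorouridine and compound at 37 °C preceded detection. Luciferase was quantified via ONE-Glo luminescence; loss of signal denotes inhibition.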
HT1080 IDH1KD tx: kills HT-1080 cells with IDH1 knockdown. HT-1080 IDH1 knockdown viability, ATP luminescence, 48 h. Potency, µM (highest dose often 46.1 µM), inactives show at the highest dose activity, negative = toxicity, hits mostly cytotoxic. 2% of 360,000 active. AID 686971;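 note: potency is the fitted concentration of half-maximal effect; 0% = DMSO wells and -100% = cell-free medium wells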
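Knockdown cells (IDH1KD HT-1080) received compounds 2 h after plating at 750 cells/well and were kept 48 h at 37 °C in 5% FBS RPMI. A CellTiter-Glo luminescence read gave % activity for curve fitting.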
HT1080-NT tox: kills 2HG-producing HT-1080-NT fibrosarcoma cells | HT-1080-NT fibrosarcoma viability, CellTiter-Glo ATP luminescence, 48 h | Potency, µM (titrated, usually from 46.1 µM), inactives show at the highest dose activity, negative = less viability, hits mostly cytotoxic | 1.6% of 360,000 active;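 note: NT is the 2HG producing partner of a matched IDH1 knockdown line; potency is the fitted concentration of half-maximal effect; 0% = DMSO-treated cells and -100% = media-only wells without cells; nearly all actives have a fitted effect of over 55% in size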
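750 cells/well, RPMI + 5% FBS; 2 h settle, compound pin-transfer, 48 h at 37 degrees C. CellTiter-Glo 10 min RT, luminescence. Normalized to DMSO and media-only wells.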
TDP1 cell noCPT: qHTS for Inhibitors of human tyrosyl-DNA phosphodiesterase 1 (TDP1): qHTS in cells in absence of CPT. DT40 Tdp1-/- hTDP1 cells, no CPT, ATP luminescence, 48 h. Potency, µM (titrated, usually from 46.2 µM), for the others: at the highest dose activity change, negative = growth inhibition, actives largely listed as inhibitors. 15% of 420,000 active; note: potency is the fitted concentration of half-maximal effect; nearly all actives have a fitted effect of over 55% in size
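Growth kinetics read by CellTiter-Glo luminescence after ≥48 hr at 37 °C. Cells: DT40 Tdp1-/- stably carrying human TDP1, 400 per well, compound exposure in the absence of CPT (DMSO vehicle).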
TDP1 cell CPT: DT40-hTDP1 cell growth loss with CPT | chicken DT40 Tdp1-/-;hTDP1 cells + 20 nM CPT, ATP luminescence, 48 h | 12% of 420,000 active | Potency, µM (top dose mostly 46.2 µM), for inactives: at the highest dose activity change, negative = growth inhibition, actives largely listed as inhibitors | AID 686979; note: potency is the fitted concentration of half-maximal effect; nearly all actives have a fitted effect of over 55% in size
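Chicken DT40 Tdp1-/- cells stably complemented with human TDP1 were seeded at 400 cells/well in medium containing 20 nM camptothecin, exposed to pin-transferred compounds, and grown at 37 °C for at least 48 hr. Viability was read as ATP luminescence.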
IL1B secr inh: inhibitors of inflammasome signaling (IL-1 beta secretion); THP-1 LPS/ATP IL-1B secretion, AlphaLISA, 16 h; active compounds read low; activity change, % at 57.5 µM; 4.7% of 360,000 active; AID 743279; in the data active = activity change below about -50%; inconclusive = mostly about -30% to -49%
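Secreted IL-1B measured by AlphaLISA bead assay after 16 h compound exposure of THP-1 cells; compounds (final up to 57.5 uM) added 1 h before LPS (250 ng/mL) and ATP (1.25 mM) stimulation; lower signal means less secretion.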
* = called active by the depositor; ? = inconclusive; · = no result shown; [ ] = dose if it differs, or a comment. Most compounds without a hit are left out; they make up all but 19% or so of the library. Unless noted, calls come from the whole dose curve; as a rule, active = well fitted curve in the direction sought with a large enough effect; inconclusive = small, poorly fitted or top-dose-only effect, or another doubt; inactive = no such curve, though single readings can be large; an effect the other way counts as inactive or inconclusive. Unless noted, % is set by controls: 0 for no effect and ±100 for the full control effect.

SMILES	ELG1 DNA repair	HT1080 IDH1KD tx	HT1080-NT tox	TDP1 cell noCPT	TDP1 cell CPT	IL1B secr inh
CCCc1nc(SCC(=O)N2CCN(c3ccccc3)CC2)c2c(=O)n(C)c(=O)n(C)c2n1	?	4%	-12%	7.3µM*	6.5µM*	16
CC(=O)c1cccc(CN(C)CC2CCCN(CCc3ccccc3C)C2)c1 (stereo not drawn)	-9%	-15%	-1%	?	16µM*	-12
COc1ccc(N2CCN(c3oc(Cc4ccccc4)nc3C#N)CC2)cc1	?	?	-4%	13µM*	?	-7
O=c1nc2sc3ccccc3n2c(=O)n1-c1ccc(Cl)c(Cl)c1	·	·	·	10µM*	?	·
COc1cc(O)c(C(CCN2CCN(c3ccccc3)CC2)c2ccc3c(c2)OCO3)c(OC)c1 (stereo not drawn)	-18%	-24%	-15%	16µM*	23µM*	?
O=C(O)c1ccc(S(=O)(=O)N2CCc3ccccc3C2)cc1	-17%	1%	2%	15%	0%	81
COc1ccc(Cn2c(-c3ccc(C)cc3)nc3c(c(=O)c4ccccc4n3C)c2=O)cc1	?	?	?	?	15µM*	1
O=C(N/C=N/OCc1ccc(Cl)cc1Cl)NOCc1ncc(C(F)(F)F)cc1Cl	?	26µM*	?	15µM*	?	-14
O=C(Nc1ccccc1C(F)(F)F)N1CCC2(CC1)Oc1ccccc1C(=O)N2Cc1ccccc1F	·	·	·	16µM*	?	·
CCCCN(CC)CCCNC(=O)c1c(C)oc2ncnc(N3CCOCC3)c12	·	·	·	-16%	17%	·
COc1ccc(S(=O)(=O)Nc2cccc(-c3ccc(N4CCCCCC4)nn3)c2)c(OC)c1	?	-3%	-25%	29µM*	?	-23
CCc1ccccc1NC(=O)CNC(=O)c1cc(C2CC2)nc2c1cnn2C(C)C	13%	0%	12%	?	?	-15
CC1CCCN(c2c3c(nc4ccccc24)CCCC3)C1 (stereo not drawn)	-28%	7%	10%	?	?	-89*
COCCn1c(C)c(C)c(S(=O)(=O)c2ccccc2)c1N	12%	10%	3%	1%	-24%	3
CC(=O)NCC(=O)NC1CCCc2c1cnn2-c1ccc(C(C)(C)C)cc1 (stereo not drawn)	-20%	-20%	-13%	4.1µM*	-15%	37
CS(=O)(=O)Nc1cccc(-c2cncnc2Nc2ccc(F)cc2)c1	·	·	·	-11%	11%	·
Cc1ccc(S(=O)(=O)NCC(=O)NC2CC2)cc1	5%	3%	4%	1%	-4%	5
CC1CCN(S(=O)(=O)c2ccc3c(ccn3CCC(=O)N3CCCCC3)c2)CC1	1%	-6%	-5%	6.5µM*	?	-7
O=C1NC[C@@H](CCCCN2C[C@H](Cc3ccccc3)N(CCc3ccccc3)C(=O)C2=O)N(CCc2ccccc2)C1=O	·	?	2%	-20%	-8%	-19
CCOC(=O)C1(C)CCCN(C(=O)CCc2ccccc2)C1 (stereo not drawn)	·	-1%	4%	-11%	6%	4
CCOC(=O)CN(C)Cc1cn(C)nc1-c1ccc(Oc2ccccc2)cc1	?	8%	0%	13µM*	?	25
CCOc1ccccc1CNC(=O)c1ccc(Sc2ccc(Cl)cc2)c(NC(C)=O)c1	?	3%	0%	?	?	-3
CN(C)S(=O)(=O)c1cccc(NC(=O)c2ccc(NS(=O)(=O)c3cccs3)cc2)c1	-13%	-1%	4%	-22%	-25%	0
COc1ccc(/C=N/NC(=O)CC#N)cc1Oc1nc(Cl)ncc1F	19%	1%	12%	?	1%	6
CCOc1cc(C(=O)OCC(=O)c2c(C)[nH]c3ccccc23)ccc1OCC(=O)N1CCOCC1	16µM*	-1%	-1%	?	?	-10
SMILES	ELG1 DNA repair	HT1080 IDH1KD tx	HT1080-NT tox	TDP1 cell noCPT	TDP1 cell CPT	IL1B secr inh
CN1CCN(c2ccccc2NC(=O)c2ccc([N+](=O)[O-])o2)CC1	9.2µM*	-6%	1%	9.2µM*	7.3µM*	-9
COc1ccc(S(=O)(=O)Nc2ccc3c(c2)n(C)c(=O)n3C)cc1	?	0%	25%	-9%	1%	-3
CC1(C)OC(=O)C2=C(C[C@@H](C3CCCC3)O[C@H]2CCc2cccc(Cl)c2)O1	·	2%	17%	?	-26%	43
O=C(COc1ccccc1)N1CCN(C(=O)c2cccs2)CC1	-18%	0%	1%	-15%	-15%	6
Cc1ccc(Cn2cc(/C=N/Nc3ccc([N+](=O)[O-])cn3)c3ccccc32)cc1	-16%	?	?	16µM*	?	2
Cc1ccc(S(=O)(=O)n2nccc2-c2c(-c3ccccc3)noc2C)cc1	?	?	?	18µM*	?	·
Cc1ccc(-c2noc(CN(C3CCCCC3)S(=O)(=O)c3ccc(C)cc3)n2)cc1	·	·	·	10µM*	13µM*	·
Cc1ccc(S(=O)(=O)c2cn(C)c3cc(N4CCOCC4)c(F)cc3c2=O)c(C)c1	·	·	·	?	-23%	·
S=C(NCC1CCCO1)Nc1ccc(Cl)c(Cl)c1 (stereo not drawn)	7%	-11%	0%	23µM*	?	-11
O=C(O)c1ccc(N=C2NC(=O)C(CO)(CO)S2)cc1	12%	1%	-1%	10%	16%	-11
CCOC(=O)c1ccc(NC(=O)c2cccc(S(=O)(=O)N3c4ccccc4CC3C)c2)s1 (stereo not drawn)	21µM*	?	?	6.5µM*	16µM*	18
COc1ccc(NC(=O)Nc2nc(C(N)Cc3ccc(C(F)(F)F)cc3)cs2)cc1 (stereo not drawn)	·	?	?	16µM*	?	?
Cc1ccc(C)c(CSc2c(C(C)C)cnc3c2c(=O)n(C)c(=O)n3C)c1	·	·	·	?	18µM*	·
COc1ccc(/C=C2\SC(=S)N(CCCC(=O)Nc3ccc(O)cc3)C2=O)cc1	?	?	?	?	?	-59*
Cc1ccnc2nc(C(=O)OCC(=O)N(C)C3CCCCC3)nn12	·	1%	-5%	2%	-4%	-5
COC(=O)[C@]12CCCCC=C1N(Cc1ccc3c(c1)OCO3)C(=O)[C@H](CC(=O)NCc1ccc(OC)c(OC)c1)C2	·	3%	8%	?	?	-19
